The values that follow come from the supplement of paper PMC9694430.

SMILES strings stand for the structures.

One assay concerns LOC_OS01G02750-cb003. Kind of assay: thermal shift delta Tm vs DMSO control; higher = stronger stabilization (binding). The settings on record: 12.5 µM; protein concentration 2 µM. Put shortly:
(§1)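 Rice kinase domain constructs were expressed in E. coli, purified, and tested by differential scanning fluorimetry with compound added in DMSO. Each well of a 96-well plate held 19.5 μl of 2 μM kinase in 100 mM potassium phosphate pH 7.5, 150 mM NaCl, 10% glycerol and 5 × SYPRO Orange, and fluorescence was read from 25°C to 95°C at 0.05°C/s. The melting temperature shift is the mean of triplicates, taken against protein with DMSO alone after Boltzmann fitting.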
Take `COCCNCc1ccc(-c2cc3nccc(Oc4ccc(NC(=O)C5(C(=O)Nc6ccc(F)cc6)CC5)cc4F)c3s2)nc1` [Sitravatinib (MGCD516)]: the “thermal shift delta Tm” value was 7.38 °C.
Still for that read-out and setting: the figure for `COCC(=O)NC/C=C/c1ccc2ncnc(Nc3ccc(Oc4ccc(C)nc4)c(C)c3)c2c1` is 0.21 °C.
Same read-out and setting: the figure for `O=C(NOC[C@H](O)CO)c1ccc(F)c(F)c1Nc1ccc(I)cc1F` is 0.99 °C.
Still for that read-out and setting: the figure for `Cc1cc(Nc2cc(N3CCN(C)CC3)nc(/C=C/c3ccccc3)n2)n[nH]1` is 1.8 °C; for `Nc1nc(N)c2nc(-c3cccc(O)c3)c(-c3cccc(O)c3)nc2n1` it is 0.72 °C; for `Cc1nc(Nc2ncc(C(=O)Nc3c(C)cccc3Cl)s2)cc(N2CCN(CCO)CC2)n1` [Dasatinib] it is 0.59 °C.
As for `O=C(c1ccc(Nc2nccc(-c3cc4ccccc4s3)n2)cc1)N1CCC(N2CCCC2)CC1` [IKK-16 (IKK Inhibitor VII)], the “thermal shift delta Tm” value was 2.69 °C.
Take `CC(C)CC(=O)Nc1n[nH]c2c1CN(C(=O)C1CCN(C)CC1)C2(C)C`: the “thermal shift delta Tm” value stood at 1.36 °C.
Same read-out and setting: the figure for `COc1cc2c(Oc3ccc(NC(=O)C4(C(=O)Nc5ccc(F)cc5)CC4)cc3F)ccnc2cc1OCCCN1CCOCC1` is 3.47 °C; for `OCCn1cc(-c2cnc3nnn(Cc4ccc5ncccc5c4)c3n2)cn1` it is 0.79 °C.
Same read-out and setting: the result for `CC(C)(C)c1nc(-c2ccc(NC(=O)Nc3cccc(C(F)(F)F)c3)c3ccccc23)c2c(N)nccn12` [kira6] reads 9.79 °C; that for `COc1ccc(-c2ccc3ncc4c(c3c2)n(-c2ccc(N3CCNCC3)c(C(F)(F)F)c2)c(=O)n4C)cn1`, 2.95 °C; that for `FC(F)(F)c1ccc(CNc2ccc(Cc3c[nH]c4ncc(Cl)cc34)cn2)cn1` [Pexidartinib (PLX3397)], 3.35 °C.
Turning to `Cc1nc(NC(=O)N2CCC[C@H]2C(N)=O)sc1-c1ccnc(C(C)(C)C(F)(F)F)c1` [Alpelisib (BYL719)], the “thermal shift delta Tm” value was 1.42 °C.
Same read-out and setting: the result for `O=C(NCCO)c1cccc(-c2cc(Nc3ccc(OC(F)(F)F)cc3)ncn2)c1` reads 0.32 °C; that for `C[C@@H](Nc1cc(F)cc(F)c1)c1cc(C(=O)N(C)C)cc2c(=O)cc(N3CCOCC3)oc12`, 1.11 °C; that for `C[C@@H]1COCCN1c1cc(=O)n2c(n1)N(Cc1cncc(Cl)c1)[C@H](C(F)(F)F)CC2`, 1.55 °C.
On the same count and under the same terms, the result for `CNc1nc(-c2ccc3c(N)n[nH]c3c2)cc(N2C[C@@H](C(=O)NC3CCCCC3)CC[C@H]2C)n1` reads 0.32 °C; that for `COc1cc(N2CCC(N(C)C)CC2)ccc1Nc1ncc(Cl)c(Nc2ccccc2P(C)(C)=O)n1`, -0.8 °C; that for `CN1CCN(c2ccc3nc(-c4c(N)c5c(F)cccc5[nH]c4=O)[nH]c3c2)CC1` [Dovitinib (TKI258) Lactate], 2.78 °C.
Same read-out and setting: the figure for `N#C/C(=C(/N)Sc1ccc(N)cc1)c1ccccc1C(F)(F)F` is -0.14 °C.
For the molecule `Cc1c(C(=O)N2CCOc3ccc(-c4ccc(N)nc4)cc3C2)ccc(S(C)(=O)=O)c1F`, the “thermal shift delta Tm” value was determined as 0.8 °C.
Turning to `CCOc1cc2ncc(C#N)c(Nc3ccc(F)c(Cl)c3)c2cc1NC(=O)/C=C/CN(C)C` [Pelitinib (EKB-569)], the “thermal shift delta Tm” value was found to be 0.32 °C.
Consider `Oc1ccc(Nc2nc(-c3ccc(Cl)cc3)cs2)cc1`, for which the “thermal shift delta Tm” value was found to be 3.1 °C.
The same measure, in the same setting: the result for `O=C(Nc1ccccc1C(=O)NC1CCCCNC1=O)c1cc2ccccc2s1` (centres undefined) reads 1.09 °C; that for `CC(C)c1c2cc(-c3ccnc(NC4CCC(NC5CCOCC5)CC4)n3)ccc2nn1C` (centres undefined), 4.38 °C; that for `NCC(=O)Nc1ccc(-n2nc(C(F)(F)F)cc2-c2ccc3c(ccc4ccccc43)c2)cc1`, 6.14 °C.
On the same count and under the same terms, the figure for `Cc1cc(NC(=O)c2cccc(NC(=O)/C=C/CN(C)C)c2)ccc1Nc1nccc(-c2cccnc2)n1` is 1.69 °C.
In the case of `N#Cc1ccc2ncnc(NCCc3ccccc3)c2c1` [Senexin A], the “thermal shift delta Tm” value was determined as 1.5 °C.
The same measure, in the same setting: the result for `CCOc1cn(-c2ccc(F)cc2C)nc1C(=O)Nc1ccc(Oc2ccnc3cc(OC)c(OC)cc23)c(F)c1` reads 1.86 °C; that for `Fc1ccc2[nH]ccc2c1-c1nc(N2CCOCC2)c2sc(CN3CCN(CC4CC4)CC3)cc2n1`, 0.77 °C.
The same measure, in the same setting: the result for `COc1cccc2cc(-c3nc([C@H]4CC[C@H](C(=O)O)CC4)n4ncnc(N)c34)[nH]c12` reads 0.05 °C; that for `N#Cc1cnc(Nc2cc(NC[C@H]3CNCCO3)c(C(F)(F)F)cn2)cn1`, 2.89 °C; that for `O=C(NOCCO)c1ccc2cncn2c1Nc1ccc(I)cc1F`, 5.7 °C.
On the same count and under the same terms, the figure for `COc1cc2c(Nc3ccc(NC(=O)c4ccccc4)cc3)ncnc2cc1OCCCN1CCOCC1` is 0.98 °C.
Take `NC(=O)Nc1cc(-c2cccc(F)c2)sc1C(=O)N[C@H]1CCCNC1`: the “thermal shift delta Tm” value is 5.35 °C.
Same read-out and setting: the result for `CNC(=O)c1ccc(-c2cnc3ncc(Cc4ccc5ncccc5c4)n3n2)cc1F` reads 0.51 °C.

The next assay concerns LOC_OS01G10900-cb004. The assay is described as above. The settings on record: 12.5 µM; protein concentration 2 µM. Put shortly:
as §1
For the molecule `COCCNCc1ccc(-c2cc3nccc(Oc4ccc(NC(=O)C5(C(=O)Nc6ccc(F)cc6)CC5)cc4F)c3s2)nc1` [Sitravatinib (MGCD516)], the “thermal shift delta Tm” value came out at 4.89 °C.
Same read-out and setting: the figure for `COCC(=O)NC/C=C/c1ccc2ncnc(Nc3ccc(Oc4ccc(C)nc4)c(C)c3)c2c1` is 0.42 °C; for `O=C(NOC[C@H](O)CO)c1ccc(F)c(F)c1Nc1ccc(I)cc1F` it is 0.49 °C.
For `Cc1cc(Nc2cc(N3CCN(C)CC3)nc(/C=C/c3ccccc3)n2)n[nH]1`, the “thermal shift delta Tm” value worked out at 1.93 °C.
For `Nc1nc(N)c2nc(-c3cccc(O)c3)c(-c3cccc(O)c3)nc2n1`, the “thermal shift delta Tm” value is 1.95 °C.
The same measure, in the same setting: the result for `Cc1nc(Nc2ncc(C(=O)Nc3c(C)cccc3Cl)s2)cc(N2CCN(CCO)CC2)n1` [Dasatinib] reads 4.47 °C; that for `O=C(c1ccc(Nc2nccc(-c3cc4ccccc4s3)n2)cc1)N1CCC(N2CCCC2)CC1` [IKK-16 (IKK Inhibitor VII)], 4.53 °C.
In the case of `CC(C)CC(=O)Nc1n[nH]c2c1CN(C(=O)C1CCN(C)CC1)C2(C)C`, the “thermal shift delta Tm” value turned out to be 0.4 °C.
Turning to `COc1cc2c(Oc3ccc(NC(=O)C4(C(=O)Nc5ccc(F)cc5)CC4)cc3F)ccnc2cc1OCCCN1CCOCC1`, the “thermal shift delta Tm” value came to 1.69 °C.
On the same count and under the same terms, the figure for `OCCn1cc(-c2cnc3nnn(Cc4ccc5ncccc5c4)c3n2)cn1` is -0.12 °C; for `CC(C)(C)c1nc(-c2ccc(NC(=O)Nc3cccc(C(F)(F)F)c3)c3ccccc23)c2c(N)nccn12` [kira6] it is 0.45 °C.
Still for that read-out and setting: the figure for `COc1ccc(-c2ccc3ncc4c(c3c2)n(-c2ccc(N3CCNCC3)c(C(F)(F)F)c2)c(=O)n4C)cn1` is 0.97 °C; for `FC(F)(F)c1ccc(CNc2ccc(Cc3c[nH]c4ncc(Cl)cc34)cn2)cn1` [Pexidartinib (PLX3397)] it is 3.09 °C.
Regarding `Cc1nc(NC(=O)N2CCC[C@H]2C(N)=O)sc1-c1ccnc(C(C)(C)C(F)(F)F)c1` [Alpelisib (BYL719)], the “thermal shift delta Tm” value amounted to 3.68 °C.
The same measure, in the same setting: the figure for `O=C(NCCO)c1cccc(-c2cc(Nc3ccc(OC(F)(F)F)cc3)ncn2)c1` is 0.34 °C.
On the same count and under the same terms, the result for `C[C@@H](Nc1cc(F)cc(F)c1)c1cc(C(=O)N(C)C)cc2c(=O)cc(N3CCOCC3)oc12` reads 0.28 °C; that for `C[C@@H]1COCCN1c1cc(=O)n2c(n1)N(Cc1cncc(Cl)c1)[C@H](C(F)(F)F)CC2`, 0.48 °C.
Same read-out and setting: the result for `CNc1nc(-c2ccc3c(N)n[nH]c3c2)cc(N2C[C@@H](C(=O)NC3CCCCC3)CC[C@H]2C)n1` reads 0.09 °C; that for `COc1cc(N2CCC(N(C)C)CC2)ccc1Nc1ncc(Cl)c(Nc2ccccc2P(C)(C)=O)n1`, 0.79 °C; that for `CN1CCN(c2ccc3nc(-c4c(N)c5c(F)cccc5[nH]c4=O)[nH]c3c2)CC1` [Dovitinib (TKI258) Lactate], 4.81 °C.
For `N#C/C(=C(/N)Sc1ccc(N)cc1)c1ccccc1C(F)(F)F`, the “thermal shift delta Tm” value came to 0.32 °C.
Still for that read-out and setting: the figure for `Cc1c(C(=O)N2CCOc3ccc(-c4ccc(N)nc4)cc3C2)ccc(S(C)(=O)=O)c1F` is 0.01 °C; for `CCOc1cc2ncc(C#N)c(Nc3ccc(F)c(Cl)c3)c2cc1NC(=O)/C=C/CN(C)C` [Pelitinib (EKB-569)] it is 1.14 °C.
Same read-out and setting: the result for `Oc1ccc(Nc2nc(-c3ccc(Cl)cc3)cs2)cc1` reads 0.5 °C; that for `O=C(Nc1ccccc1C(=O)NC1CCCCNC1=O)c1cc2ccccc2s1` (centres undefined), 0.05 °C.
On the same count and under the same terms, the figure for `CC(C)c1c2cc(-c3ccnc(NC4CCC(NC5CCOCC5)CC4)n3)ccc2nn1C` (centres undefined) is 1.83 °C; for `NCC(=O)Nc1ccc(-n2nc(C(F)(F)F)cc2-c2ccc3c(ccc4ccccc43)c2)cc1` it is 0.31 °C.
`Cc1cc(NC(=O)c2cccc(NC(=O)/C=C/CN(C)C)c2)ccc1Nc1nccc(-c2cccnc2)n1`: the “thermal shift delta Tm” value was found to be 4.22 °C.
On to `N#Cc1ccc2ncnc(NCCc3ccccc3)c2c1` [Senexin A], for which the “thermal shift delta Tm” value was determined as 0.41 °C.
On the same count and under the same terms, the figure for `CCOc1cn(-c2ccc(F)cc2C)nc1C(=O)Nc1ccc(Oc2ccnc3cc(OC)c(OC)cc23)c(F)c1` is 0.01 °C.
Same read-out and setting: the result for `Fc1ccc2[nH]ccc2c1-c1nc(N2CCOCC2)c2sc(CN3CCN(CC4CC4)CC3)cc2n1` reads 2.96 °C; that for `COc1cccc2cc(-c3nc([C@H]4CC[C@H](C(=O)O)CC4)n4ncnc(N)c34)[nH]c12`, 0.36 °C.
The same measure, in the same setting: the figure for `N#Cc1cnc(Nc2cc(NC[C@H]3CNCCO3)c(C(F)(F)F)cn2)cn1` is 0.47 °C.
As to `O=C(NOCCO)c1ccc2cncn2c1Nc1ccc(I)cc1F`, the “thermal shift delta Tm” value amounted to 1.31 °C.
Still for that read-out and setting: the result for `COc1cc2c(Nc3ccc(NC(=O)c4ccccc4)cc3)ncnc2cc1OCCCN1CCOCC1` reads -0.03 °C; that for `NC(=O)Nc1cc(-c2cccc(F)c2)sc1C(=O)N[C@H]1CCCNC1`, 0.3 °C.
On the same count and under the same terms, the result for `CNC(=O)c1ccc(-c2cnc3ncc(Cc4ccc5ncccc5c4)n3n2)cc1F` reads 0.48 °C.
